In PubChem BioAssay AID1508600 (Functional Genomics Laboratory (NCATS/FGL), 2020):
Among all 53,000 sequences or so, about 3,700 (7%) were called active.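 How the source made its calls: active means gene knockdowns whose robust z-score for IL-1 alpha signal is at least 2 or at most -2, so actives lie on both sides; inactive means the rest.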 Many of the other results were omitted from the sample, so actives are more common in it than they were.

assay: Components of the Cytosolic LPS Sensing Pathway: Gene Identification via Genome-wide siRNA Screen; conditions: RAW264.7 macrophages, IL-1a HTRF, actives lie on both sides, screened at 100 nM (by protocol), cells primed 5 h with Pam3CSK4 first;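 further: robust z of the log signal after scaling to non-targeting control siRNA wells of the plate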
How it was run: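 RAW264.7; siRNA 100 nM final, RNAiMAX, 48h 37 degrees C; Pam3CSK4 5 h; LipidA + TransIT-TKO 24 h; IL-1a HTRF; CellTiter-Glo viability; robust z vs negative-control median.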

Sequence | z-score
GGAAGGAUAUGAGAAUUUCTT against Nt5c3 | 2.51 (active)
CCCUUAGGGAGUGCUGUGATT against Gc | -1.85 (inactive)
GGGAUGUGAAAUGCACCUUTT against Rftn1 | -1.03 (inactive)
CGUUCUUGAGAGUCGAUCATT against Smoc2 | -0.19 (inactive)
GCAGAGUGUGGUUAGUGGGTT against Cobl | -0.218 (inactive)
GGUGCAUUAUCUUGGUUCGTT against Hmga2 | -2.46 (active)
CCAACGCGCACGGCCGCGCTT against Tmem158 | -0.359 (inactive)
CGACCUAUUAGAGAGCAACTT against Zfp248 | 2.58 (active)
GGCAUCCAUGUGCUCUUUCTT against Tex13a | -2.49 (active)
GCUGGUGUCUUAUGGCCUATT against 9130008F23Rik | -2.02 (active)
GGAUGCUUGUGCAAAGAUGTT against Anks1b | 0.862 (inactive)
GGAAGACAUCAAGAUGUAATT against Rp1l1 | -1.28 (inactive)
GGAUCUUCUUCUAUCAGUCTT against Ncf4 | 0.487 (inactive)
GGAUUUGUUGGAAAUUGGATT against Anks1b | 0.132 (inactive)
CGCAUACAUCAGGUCACUATT against Katnb1 | -0.74 (inactive)
CCGUAGUAUCCACUGAUUGTT against Olfr1322 | -0.34 (inactive)
CCAUGUCAAACACCUUAGUTT against Crebzf | 1.26 (inactive)
UAACUGGGCUCACGUUGACTT against Pou2f1 | 0.47 (inactive)
GGAAGAAACGGAGACUCAATT against Dpf1 | 0.052 (inactive)
GGAGUCCUUUAAGAUUAUATT against Pex13 | 1.3 (inactive)
UGUUACUGGACUCUCCACATT against Olfr320 | 0.372 (inactive)
GGAUUUCUGUGGAGAUGGGTT against Cchcr1 | 0.444 (inactive)
GCAACAGUGAAAUAGCACATT against Krit1 | 0.179 (inactive)

Sequence | z-score
GGACUUGCUAAGAGACCAATT against Cntn2 | 4.74 (active)
GCGGUUUGUCUUCAACAAGTT against Il1b | 0.22 (inactive)
GUCAUGAGAUUGAAUACAATT against Olfr569 | -0.0298 (inactive)
GGAACUUGUUUCAUAUCGUTT against Scfd1 | 0.839 (inactive)
GGUAUUUAGGUUGAUAACATT against Kbtbd8 | -0.206 (inactive)
CGCCUACUGCUUCAGGAUATT against Cgrrf1 | 1.27 (inactive)
GGACUUAACUAGUUGACAATT against Pclaf | -1.06 (inactive)
UGAAUCACCACCCGGAAUGTT against Pcbd2 | 0.41 (inactive)
GGAUUGAAAGCUACUCGUGTT against Maf1 | 0.533 (inactive)
GGAGAAGAAGCUGGACCAGTT against Atp5o | 0.348 (inactive)
GCACCUGACAGAUACUUCCTT against Ints4 | -2.1 (active)
GCUGGCGGAGCAAACUCAATT against Foxd3 | 0.756 (inactive)
GGUCAUAGCUUAGAAGGUGTT against Rhov | -0.233 (inactive)
GGCAAGAAAAAUCAGAUUGTT against Cyld | 3 (active)
GCCAUUUGAAACUCUCCUGTT against Gstp3 | -1.71 (inactive)
GGCUGAGAAAACCAAAGGGTT against Cfdp1 | 1.9 (inactive)
GGGCAGAAUGCCAGUGUACTT against Kif22 | -0.305 (inactive)
CCUCUAUGUGAGAUUUGAGTT against Mamdc2 | -0.917 (inactive)
GGAAGCCUACCUUUAUAUUTT against Slc2a3 | 0.458 (inactive)
CCAGAUCGGGAAAAAGGGUTT against Tsn | -2.04 (active)
GGUAUGGAAGACAAAACCUTT against Nlrp1a | 0.61 (inactive)
CGAGAAAAACGAUUUACUGTT against Orai2 | -0.527 (inactive)
GGAACAGAUGGGUGUGAAATT against Wnt2b | -0.0195 (inactive)

Sequence | z-score
GAUGUACGAGAGCUUAGCATT against Uqcc2 | -1.14 (inactive)
UUUACCUUGUCACCGUCUUTT against Olfr1029 | 1.03 (inactive)
GGAAAAGACUAACGAGCGGTT against Med11 | -0.703 (inactive)
GCUCACACUCUUCAUUAUCTT against Olfr1408 | -2.91 (active)
GCCACGUGAUAGUAAUAAATT against Psmd12 | 0.0999 (inactive)
GGGUAUAGGGAUGGUGAAUTT against Ppil1 | 0.834 (inactive)
CGGAUACCUAGAGUGCAUCTT against Zfp42 | 0.725 (inactive)
GGUCGUUAUCACUCUCUAUTT against Pkd1l3 | 3.34 (active)
GGAAAAGCAGACUUGCACCTT against Npm2 | 0.228 (inactive)
CGUGGAGCUACCAUAUAGGTT against Mob3b | 0.581 (inactive)
GGUACUGAGGUGAGCCUCUTT against Myocd | -2.45 (active)
GGCUAAAAAGAGUAGACUATT against Irs1 | 1.14 (inactive)
GGAAUUAACGUGUUUCUGUTT against Tor1aip2 | 1.14 (inactive)
CCUUCUGGAGUACAUAUCCTT against Trip6 | 0.16 (inactive)
CGCGAGGUCUUCGAAAGAATT against Siva1 | -0.884 (inactive)
GGCUUAUACGCUCCAUAUUTT against Gykl1 | -0.214 (inactive)
GCAAAAGUAGAAGAACAACTT against Ccnt1 | -0.172 (inactive)
CCGUAGUAGAGAAAUUACATT against Exoc6 | 0.419 (inactive)
CGGAAUCAUUCGGAAUGAGTT against Capza3 | -1.01 (inactive)
UUUGAACAGUCACUCCUCGTT against Ipcef1 | 2.18 (active)
CCGUAACCCAGAAAAUGUATT against Eva1a | -2.01 (active)
GCUCUUUCUAGCUUAUGAUTT against Chmp1b | -0.464 (inactive)
GGAUGACUCUAUCUUUCUATT against Igfbp4 | 0.892 (inactive)
